Source: PubChem
Shown is part of a subset that was picked to be rich in hits.
CBX7 inh – blocks human CBX7 binding to H3K27me3 peptide. normalised signal (fraction of DMSO) (test concentration not listed). hit rate 1.1% among 66,000. AlphaScreen His6-CBX7 / biotin-H3K27me3 peptide binding; stronger effect = lower value. O95931. AID 1224903; in the data active = normalised signal below about 0.5
Target sequence (O95931 whole entry, looked up): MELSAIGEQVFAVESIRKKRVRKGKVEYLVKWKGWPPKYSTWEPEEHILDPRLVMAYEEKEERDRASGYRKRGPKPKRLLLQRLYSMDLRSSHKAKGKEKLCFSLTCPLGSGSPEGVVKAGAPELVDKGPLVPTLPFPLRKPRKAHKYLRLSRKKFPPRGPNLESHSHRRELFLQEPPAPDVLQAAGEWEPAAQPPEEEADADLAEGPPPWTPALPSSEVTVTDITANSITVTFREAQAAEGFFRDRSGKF
The depositor's hits bear a star; ! = a repeat was not active.

SMILES | CBX7 inh
Cc1cccc(NC2c3ccccc3C(=O)N2c2ccc(Cl)cn2)c1C (stereo not given) | 0.93
CCOc1cc(OCC)cc(C(=O)Nc2cc(-c3nc4ccccc4o3)ccc2OC)c1 | 1.1
COc1cccc(-n2ccnc2SCC(=O)Nc2cc(OC)ccc2OC)c1 | 0.81
COc1ccc(-c2csc(Nc3ccc4c(c3)OCO4)n2)cc1Br | 0.33*!
COc1cccc(-c2nc(-c3ccccc3)c(-c3cccs3)[nH]2)c1OC | 0.43*
O=C(NCc1c(F)cc(F)cc1F)c1ccc2c(c1)N(Cc1cccc(Cl)c1)C(=O)CS2 | 1.1
COc1ccc(C(=O)N2CC(=O)Nc3ccc(C)cc3C2c2ccc(F)cc2)c(OC)c1 (stereo not given) | 0.3*
O=C(O)c1ccc(Nc2ncnc3[nH]ncc23)cc1 | 1.1
Cc1nnc(NC(=O)c2ccc(S(=O)(=O)N3CCC(C)CC3)cc2)o1 | 0.028*
Cc1cccc(OCc2nc(C#N)c(NCCN(C)C)o2)c1 | 1
C=CCN1C(=O)c2ccccc2Sc2ccc(C(=O)NCCCOCC)cc21 | 1
O=S(=O)(c1ccc(Br)cc1)N1CCN(c2ccc3nncn3n2)CC1 | 1
CCOc1ccc(NCC(O)Cn2c(C)c(C)c3ccccc32)cc1 (stereo not given) | 0.43*
Cc1ccc(N2C(=O)c3ccccc3C2Nc2cc(F)ccc2F)nc1 (stereo not given) | 1
Cc1nnc(Nc2ccc(S(=O)(=O)Nc3nccs3)cc2)c2ccccc12 | 0.49*
Cc1cccc(C(=O)N2CCc3c([nH]c4ccccc34)C2c2ccc(Cl)cc2)c1 (stereo not given) | 0.73
CCCSc1oc(-c2ccccc2)nc1S(=O)(=O)c1ccc(Br)cc1 | 1
COC(=O)c1c[nH]n2c(NC3CCCCC3)c(-c3ccc(Cl)cc3)nc12 | 0.71
O=C(NC1CCCC1)c1cc2c(s1)CSC2 | 0.89
COC(=O)c1c[nH]n2c(NCCc3ccccc3)c(-c3ccc(F)cc3)nc12 | 0.89
Cc1ccc2c(c1)N(CCC(=O)NC1CCCc3ccccc31)C(=O)CO2 (stereo not given) | 1.1
Cc1ccc2[nH]c3c(c2c1)CCCC3Nc1ccccc1 (stereo not given) | 0.71
CCCCCOc1ccc(NC(=O)c2cccc(C(=O)OC)n2)cc1 | 1
CCCN(CCC)S(=O)(=O)c1ccc(C(=O)Nc2nnc(-c3ccccc3Cl)o2)cc1 | 1.1
Cc1cccc2c1-c1sc(C(=O)Nc3ccc(F)cc3)cc1CO2 | 1
SMILES | CBX7 inh
CCCOc1ccc(-c2nc(Oc3ccc(C#N)cc3)c3ccccc3n2)cc1 | 0.99
c1ccc(-c2nc3ccccn3c2Nc2ccc3c(c2)OCCO3)nc1 | 0.073*
CCOc1ccccc1NC(=O)CSc1nccn1-c1cc(C)cc(C)c1 | 0.63
CCOC(=O)c1cnc2ccc(C)cc2c1Nc1ccc(N2CCCCC2)cc1 | 0.28*
CC(C)CCNC(=O)c1cnn(-c2ccccc2)c1-n1cccc1 | 1
COc1ccc(-c2nc(-c3ccccc3)c(-c3cccs3)[nH]2)c(OC)c1 | 0.54
Cc1ccc(Cl)cc1N1CCN(CCCNC(=O)Nc2ccc(F)cc2)CC1 | 0.73
Cc1cccc(-n2ccnc2SCC(=O)Nc2ccc(C)cc2C)c1 | 0.88
Cc1cc(C)c(C(=O)c2ccc(-c3nnc(-c4ccccc4)o3)cc2)c(C)c1 | 0.81
Cn1cc(CCCC(=O)NC2CC2)c2ccccc21 | 1.2
CCOC(=O)N1CCc2c(sc(NCc3cccs3)c2C(=O)Nc2ccc(OC)cc2OC)C1 | 0.86
CCOC(=O)c1cnc2ccc(C)cc2c1Nc1ccc(C)cc1 | 1.1
O=C(NCc1ccc(Cl)cc1)c1ccc2nc(-c3cccs3)c(-c3cccs3)nc2c1 | 0.96
CCN(CCCNC(=O)c1cccc(NC2=NC3CS(=O)(=O)CC3S2)c1)c1ccccc1 (stereo not given) | 0.92
CCCn1cnc2cc(NCc3ccccc3OC)ccc21 | 0.58
COc1cc(Nc2nc(-c3cc(C)ccc3C)cs2)c(OC)cc1Cl | 0.69
Cc1sc(NC(=O)c2ccccc2Br)nc1-c1ccccc1 | 0.99
CCN(c1cccc(C)c1)S(=O)(=O)c1ccc2[nH]cc(C(=O)NCc3ccc(F)cc3)c(=O)c2c1 | 1
COc1ccc(-c2cnnn2-c2ccc(NC(=O)c3c(-c4ccccc4Cl)noc3C)cc2)cc1OC | 0.8
Cc1oc(-c2ccc(Cl)cc2)nc1CN1CCC(C(=O)N2CCCC2)CC1 | 1.1
O=C(O)c1ccc2c(c1)NC(=O)C(CS(=O)(=O)Cc1ccc(Cl)cc1)N2 (stereo not given) | 0.88
Cc1oc(-c2ccccc2Cl)nc1C(=O)NC1CC1 | 1.1
Cc1cccc(C)c1Nc1c(-c2ccccn2)nc2ccc(Br)cn12 | 0.44*
CC1CCCCC1NC(=O)C(C)C1Sc2ccccc2NC1=O (stereo not given) | 1
Cc1cc2c(cc(C(=O)NCCCc3ccccc3)n2Cc2ccc(Cl)cc2)o1 | 0.99
SMILES | CBX7 inh
CCOc1ccc(CN(C)CCc2ccccn2)cc1 | 0.47*
c1ccc(CN2CCC(NCCc3ccc4c(c3)OCO4)CC2)cc1 | 0.48*
COc1ccc(-c2nc3ccccc3n2C(C)c2ccccc2)cc1 (stereo not given) | 0.96
O=C(Nc1ccc2oc(-c3ccncc3)nc2c1)c1ccc(-c2ccc(Cl)cc2)o1 | 0.97
Cc1nc2ccccn2c1-c1csc(Nc2ccc(Cl)cc2)n1 | 0.95
COc1ccc(OC)c(NC(=O)c2c(NCc3ccc(N(C)C)cc3)sc3c2CCCC3)c1 | 0.48*
Cc1cccc(-n2c(-c3ccccc3F)nc3c(cnn3-c3ccccc3)c2=O)c1 | 0.49*
N#Cc1nc(COc2ccccc2Cl)oc1N1CCCCCC1 | 0.7
Cc1nc2cc(-c3ccc(Cl)cc3)nn2c(C)c1CCC(=O)NC1CCCC1 | 1
CN1CCN(CCCNC(=O)CCNC(=O)Cn2ccc3ccccc3c2=O)CC1 | 0.96
O=C(Nc1nc(-c2ccccn2)cs1)c1ccc(S(=O)(=O)N2CCCCC2)cc1 | 0*
CCc1nnc(NC(=O)c2ccc(S(=O)(=O)N3CCCc4ccccc43)cc2)o1 | 0.047*
Cc1nc(NC(=O)c2ccccc2)sc1-c1csc(Nc2ncccn2)n1 | 1
Cc1ccc(CCNC(=O)c2nc(-c3ccccc3Cl)oc2C)cc1 | 0.91
COc1cccc(-c2nc(-c3cccs3)c(-c3cccs3)[nH]2)c1 | 0.92
O=C(NCc1cccnc1)c1ccc2c(=O)n3c(nc2c1)CCCCC3 | 1
Cc1cc(C)n(-c2nc3ccccc3nc2Nc2ccc(Br)cc2F)n1 | 1.1
COc1cccc(Nc2nc(-c3ccc(F)cc3)cs2)c1 | 0.47*
CC1CCC(NC(=O)c2cnn3ccccc23)CC1 (stereo not given) | 1.1
C=CCc1ccccc1OCC(O)CN1CCN(c2ccc(C)cc2)CC1 (stereo not given) | 0.25*
c1ccc(C(Cc2nc(-c3cccnc3)no2)c2ccccc2)cc1 | 0.93
O=C(Nc1nc(-c2ccncc2)cs1)c1ccc(S(=O)(=O)N2CCOCC2)cc1 | 0.97
COc1ccccc1C(NC(=O)C(C)C)c1cc(Cl)c2cccnc2c1O (stereo not given) | 0.71
Cc1ccc2nc(-c3ccccc3)cc(C(=O)Nc3ccc(Cl)cc3)c2c1 | 1
Cc1ccc(NC(=O)Cn2ncc3c2-c2cc(C)ccc2OC3)c(Br)c1 | 1
